# Active and inactive are the calls of the source. Calls come from the whole dose curve; as a rule, active = well fitted activation curve with a large enough effect; inconclusive = small, poorly fitted or top-dose-only effect; inactive = flat fitted curve, though single readings scatter.
# Assay: Cellular Toxicity (caspase-3) N2a (AID 665);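 note: compound exposure lasted 16 h at 37 °C before readout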
# Details: N2a cells, luminescence, normalized: DMSO 0%, 10 µM staurosporine 100%; series mostly up to 92.2 µM; caspase-3 activation: at the top concentration
# Text: NIH Chemical Genomics Center [NCGC]
# NIH Molecular Libraries Screening Centers Network [MLSCN]
# National Institutes of Environmental Health Sciences [NIEHS]
# National Toxicology Program [NTP]
# We have developed a 1536-well cell-based assay for quantitative high throughput screening (qHTS) against a number of cell lines to determine in vitro caspase 3/7 activity of small molecules. This particular assay uses the N2a cell line which is derived from mouse neuroblastoma.
# NCGC Assay Protocol Summary:
# The Caspase-Glo 3/7 assay (Promega) is a homogeneous method to measure caspase-3 and caspase-7 activities in cultured cells. The quantitation of caspase 3/7 activity is based on the cleavage of a peptide-aminoluciferin substrate. After caspase cleaves the substrate the free aminoluciferin is liberated and serves as the substrate of luciferase, which generates the light. The luminescent signal is proportional to the amount of caspase 3/7 activity present.
# Using the Caspase-Glo 3/7 assay, the amount of caspase 3/7 activity was measured in the N2a cells with complete culture medium following compound treatment for 16 hours. The assay was performed in opaque white 1536-well plates. In the screen, staurosporine and doxorubicin were used as positive controls. Library compounds were measured for their ability to cause the activation of caspase 3/7 in the cell line, as reflected by an increase in luminescence signal, in a concentration-dependent manner. Data were normalized to the controls for basal activity (DMSO only) and 100% stimulation (10 uM staurosporine). AC50 values were determined from concentration-response data modeled with the standard Hill equation.
# qHTS protocol for caspase 3/7 assay in mouse N2a cell line
# [Step] [Parameter] [Value] [Description]
# 1. Reagent; 5 uL; 1500 mouse N2a cells/well
# 2. Time; 5 hr; 37 °C incubation
# 4. Controls; 23 nL; doxorubicin 7 pM to 100 uM & staurosporine 1.4 pM to 20 uM
# 5. Time; 16 hr; 37 °C incubation
# 6. Reagent; 5 uL; Caspase-Glo 3/7 reagent
# 7. Time; 1 hr; Room Temperature
# 8. Detection; Luminescence; Viewlux plate reader
# Keywords: caspase 3/7, apoptosis, mouse N2a cell line, luminescence, NTPHTS, NTPHTS_NCGC, NIEHS, EPA, DSSTox, MLSMR, MLSCN, NIH Roadmap, qHTS, NCGC
row,Compound,caspase-3 activation
1,O=C(O)CN(CC(=O)O)CC(=O)O,0.0354% (inactive)
2,CC=C(Cl)Cl,-4.27% (inactive)
3,Cc1ccccc1C(=O)O,-2.83% (inactive)
4,O=P(O)(OCc1ccccc1)OCc1ccccc1,-3.17% (inactive)
5,CNC(=O)N(c1ccccc1)c1ccccc1,0.322% (inactive)
6,CCCCCNCCCCC,-0.00937% (inactive)
7,CCCCOCCOCCSC#N,1.12% (inactive)
8,O=[N+]([O-])c1cc(C(F)(F)F)ccc1Cl,-2.35% (inactive)
9,C=C(C)C1CC=C(C)C(OC(C)=O)C1 (stereo not given),1.63% (inactive)
10,CC1(N)CCC(C(C)(C)N)CC1 (stereo not given),-2.02% (inactive)
11,Cc1cccc([N+](=O)[O-])c1C(=O)O,-0.284% (inactive)
12,CC/C(C)=N/O,-3.11% (inactive)
13,Cc1c(N)cccc1N,-3.65% (inactive)
14,CCNc1ccccc1,3.1% (inactive)
15,Cc1cc(C)cc(O)c1,-1.14% (inactive)
16,Cc1ccc2oc(=O)ccc2c1,-3.28% (inactive)
17,O=[N+]([O-])c1ccccc1CCO,-1.64% (inactive)
18,O=C(Cl)c1c(Cl)cccc1Cl,-2.5% (inactive)
19,CO[Si](CCCNCCC[Si](OC)(OC)OC)(OC)OC,-3.74% (inactive)
20,O=C1OC(=O)c2c(Br)c(Br)c(Br)c(Br)c21,-0.0132% (inactive)

row,Compound,caspase-3 activation
1,CCC=O,-0.119% (inactive)
2,C=Cc1ccccc1C=C,-2.44% (inactive)
3,CCC(C)(C)OC,-0.75% (inactive)
4,FC(F)(F)c1cccc(Cl)c1,-4.27% (inactive)
5,Nc1ccc(Cl)cc1[N+](=O)[O-],0.916% (inactive)
6,C=Cc1ccc(C=C)cc1,1.27% (inactive)
7,CN(C)CCCCl,-1.7% (inactive)
8,Cc1cc(C)cc([N+](=O)[O-])c1,0.888% (inactive)
9,Oc1c(Cl)ccc(Cl)c1Cl,-2.39% (inactive)
10,Clc1ccccn1,-3.38% (inactive)
11,Nc1cc(Cl)c(N)c(Cl)c1,0.834% (inactive)
12,O=C1CCCCC1,-2.33% (inactive)
13,CC(N)CN (stereo not given),-2.42% (inactive)
14,S=C([S-])NCCNC(=S)[S-].[Zn+2],-5.71% (inactive)
15,CC(=O)c1nccs1,-1.4% (inactive)
16,CC(C)CCOC(=O)/C=C/c1ccccc1,0.583% (inactive)
17,CCCCOCCOCCOCCCC,0.107% (inactive)
18,CC(=O)OC(C)=O,-3.43% (inactive)
19,CNc1ccc([N+](=O)[O-])cc1,-3% (inactive)
20,Cc1cc(C)c(N)cc1C,1.3% (inactive)
